From ChEMBL document CHEMBL3988442, “University of Dundee, Small-Polar-MMV Screening Library” (2021)
For some assays here: Measured potencies and affinities stand elsewhere.

Assays:
Set-up in all cases: scale not given: direction of the effect not stated beside the values
[1] = target: Protein translocase subunit SecA (Escherichia coli (strain K12)) (UniProt P10408); test: Assay to Identify E. coli SecA ATPase Inhibitors; type: functional; details: 30 µM
[2] = target: T1, Ubiquitin-activating enzyme e1, putative (Leishmania donovani (strain BPK282A1)) (UniProt E9BSI1); test: Leishmania donovani Ubiquitin Activating Enzyme (LdE1); type: functional; details: 30 µM
T1 sequence (whole entry): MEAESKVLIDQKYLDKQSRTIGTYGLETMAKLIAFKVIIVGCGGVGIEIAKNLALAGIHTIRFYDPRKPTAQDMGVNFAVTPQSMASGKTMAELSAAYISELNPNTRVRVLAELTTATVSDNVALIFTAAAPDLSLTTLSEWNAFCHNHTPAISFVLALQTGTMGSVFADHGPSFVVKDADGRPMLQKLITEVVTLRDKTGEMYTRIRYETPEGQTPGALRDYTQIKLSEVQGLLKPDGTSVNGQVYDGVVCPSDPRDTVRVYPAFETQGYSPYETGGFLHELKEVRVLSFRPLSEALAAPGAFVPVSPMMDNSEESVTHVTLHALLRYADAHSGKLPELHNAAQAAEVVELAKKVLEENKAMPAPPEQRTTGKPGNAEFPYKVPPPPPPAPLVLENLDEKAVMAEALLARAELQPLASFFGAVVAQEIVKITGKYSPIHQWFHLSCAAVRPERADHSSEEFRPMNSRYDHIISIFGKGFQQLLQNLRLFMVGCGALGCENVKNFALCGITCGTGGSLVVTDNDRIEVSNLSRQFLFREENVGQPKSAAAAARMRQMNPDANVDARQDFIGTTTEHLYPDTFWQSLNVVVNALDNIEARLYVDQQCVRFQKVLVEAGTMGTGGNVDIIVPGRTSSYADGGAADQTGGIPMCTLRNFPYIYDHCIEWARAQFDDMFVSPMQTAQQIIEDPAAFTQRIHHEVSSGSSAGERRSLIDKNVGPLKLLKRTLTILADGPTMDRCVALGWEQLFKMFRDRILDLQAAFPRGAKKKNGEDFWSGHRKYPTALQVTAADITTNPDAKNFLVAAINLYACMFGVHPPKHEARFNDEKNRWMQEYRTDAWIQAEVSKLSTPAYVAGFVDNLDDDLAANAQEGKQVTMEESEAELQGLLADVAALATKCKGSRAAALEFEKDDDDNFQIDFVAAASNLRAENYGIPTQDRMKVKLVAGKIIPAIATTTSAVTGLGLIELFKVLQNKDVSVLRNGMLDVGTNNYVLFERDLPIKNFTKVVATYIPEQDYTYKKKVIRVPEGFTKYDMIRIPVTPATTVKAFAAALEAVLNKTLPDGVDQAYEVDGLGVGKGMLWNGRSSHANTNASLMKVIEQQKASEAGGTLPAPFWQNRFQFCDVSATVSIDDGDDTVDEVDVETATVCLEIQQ

[3] = target: AMP-activated protein kinase, AMPK (Homo sapiens) (UniProt P54646+O43741+P54619+Q9UGJ0+Q9Y478+Q13131+Q9UGI9); test: AMP-dependent Kinase enzyme assay. An in vitro enzyme assay that detects ADP turnover that is directly proportional to AMPK activity. This uses naive AMPK that is activated during the assay with MK-8722; type: functional; details: 30 µM
[4] = target: Sialic acid-binding Ig-like lectin 9 (Homo sapiens) (UniProt Q9Y336); test: Hs-Siglec9 ALPHAscreen SOP 20170721; details: 10 µM
[5] = test system: Trypanosoma cruzi; test: Trypanosoma cruzi phosphomannomutase and mannose-1-phosphate guanylyltransferase assay; type: functional; details: 10 µM
[6] = target: T2, Arginase-2, mitochondrial (Homo sapiens) (UniProt P78540); test: in vitro enzyme assay to detect the production of urea directly proportional to the activity of Arginase II; type: functional; details: 33.3 µM; further: in the data most compounds retested in dose-response had high values
T2 sequence (whole entry): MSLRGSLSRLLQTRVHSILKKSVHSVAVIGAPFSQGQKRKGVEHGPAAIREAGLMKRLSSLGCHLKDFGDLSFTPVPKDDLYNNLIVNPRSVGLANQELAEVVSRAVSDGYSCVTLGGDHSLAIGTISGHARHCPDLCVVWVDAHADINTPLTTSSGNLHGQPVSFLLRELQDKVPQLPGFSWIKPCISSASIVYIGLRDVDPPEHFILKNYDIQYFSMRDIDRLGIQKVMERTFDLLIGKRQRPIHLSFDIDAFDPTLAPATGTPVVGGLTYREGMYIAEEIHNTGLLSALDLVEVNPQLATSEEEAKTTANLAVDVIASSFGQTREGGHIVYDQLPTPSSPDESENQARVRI

[7] = target: T3, Proteasome subunit beta (Trypanosoma cruzi) (UniProt O96673); test: Trypanosoma cruzi proteasome chymotrypsin-like activity (TcProtChymo) assay.; further: in the data most compounds retested in dose-response had high values; type: functional; details: 9.37 µM
T3 sequence (whole entry): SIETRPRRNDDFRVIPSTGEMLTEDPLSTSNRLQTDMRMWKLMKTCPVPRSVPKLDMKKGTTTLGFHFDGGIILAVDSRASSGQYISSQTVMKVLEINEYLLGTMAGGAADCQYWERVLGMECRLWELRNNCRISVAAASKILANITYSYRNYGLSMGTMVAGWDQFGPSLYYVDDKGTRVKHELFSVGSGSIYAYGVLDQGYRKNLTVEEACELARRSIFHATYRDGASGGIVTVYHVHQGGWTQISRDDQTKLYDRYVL

[8] = species on record: Homo sapiens; test: To identify inhibition of the IFN signalling (Jak-Stat) pathway via expression of an eGFP reporter gene under the control of an IFN-stimulated response element (ISRE) containing MxA promoter.; type: functional; details: 30 µM
[9] = target: T4, Tyrosyl-tRNA synthetase, putative (Trypanosoma cruzi (strain CL Brener)) (UniProt Q4DSP6); test: Trypanosoma cruzi tyrosyl tRNA synthetase (TcYRS) _High Tyrosine SOP; type: functional; details: 30 µM; further: in the data most compounds retested in dose-response had high values
T4 sequence (whole entry): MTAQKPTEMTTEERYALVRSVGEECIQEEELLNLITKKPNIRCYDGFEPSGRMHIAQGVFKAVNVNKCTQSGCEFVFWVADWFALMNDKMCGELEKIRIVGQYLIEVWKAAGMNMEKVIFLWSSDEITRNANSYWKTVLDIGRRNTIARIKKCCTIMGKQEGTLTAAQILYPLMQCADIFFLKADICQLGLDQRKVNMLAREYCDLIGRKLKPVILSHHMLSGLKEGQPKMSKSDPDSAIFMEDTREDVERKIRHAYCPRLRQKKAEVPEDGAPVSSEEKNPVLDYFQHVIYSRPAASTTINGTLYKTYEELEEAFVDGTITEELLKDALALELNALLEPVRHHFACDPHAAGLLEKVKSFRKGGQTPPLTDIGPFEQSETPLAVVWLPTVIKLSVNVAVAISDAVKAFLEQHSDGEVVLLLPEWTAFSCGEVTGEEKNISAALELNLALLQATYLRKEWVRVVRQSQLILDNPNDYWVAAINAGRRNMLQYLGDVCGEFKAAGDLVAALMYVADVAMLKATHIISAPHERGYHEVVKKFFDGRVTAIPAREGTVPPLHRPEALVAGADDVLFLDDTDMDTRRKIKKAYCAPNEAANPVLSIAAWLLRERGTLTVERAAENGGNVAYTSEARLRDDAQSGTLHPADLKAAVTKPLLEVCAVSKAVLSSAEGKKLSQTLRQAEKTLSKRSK

[10] = target: T4, Tyrosyl-tRNA synthetase, putative (Trypanosoma cruzi (strain CL Brener)); test: Trypanosoma cruzi tyrosyl tRNA synthetase (TcYRS) SOP; type: functional; details: 30 µM
[11] = target: Chromo domain-containing protein 1 (Saccharomyces cerevisiae (strain ATCC 204508 / S288c) (Baker's yeast)) (UniProt P32657); test: ScCHD-1 Enzyme Inhibition Assay; type: functional; details: 30 µM; further: in the data most compounds retested in dose-response had high values
Chain of Chromo domain-containing protein 1 (Saccharomyces cerevisiae (strain ATCC 204508 / S288c) (Baker's yeast)) (P32657 whole entry, the tested form may be a part): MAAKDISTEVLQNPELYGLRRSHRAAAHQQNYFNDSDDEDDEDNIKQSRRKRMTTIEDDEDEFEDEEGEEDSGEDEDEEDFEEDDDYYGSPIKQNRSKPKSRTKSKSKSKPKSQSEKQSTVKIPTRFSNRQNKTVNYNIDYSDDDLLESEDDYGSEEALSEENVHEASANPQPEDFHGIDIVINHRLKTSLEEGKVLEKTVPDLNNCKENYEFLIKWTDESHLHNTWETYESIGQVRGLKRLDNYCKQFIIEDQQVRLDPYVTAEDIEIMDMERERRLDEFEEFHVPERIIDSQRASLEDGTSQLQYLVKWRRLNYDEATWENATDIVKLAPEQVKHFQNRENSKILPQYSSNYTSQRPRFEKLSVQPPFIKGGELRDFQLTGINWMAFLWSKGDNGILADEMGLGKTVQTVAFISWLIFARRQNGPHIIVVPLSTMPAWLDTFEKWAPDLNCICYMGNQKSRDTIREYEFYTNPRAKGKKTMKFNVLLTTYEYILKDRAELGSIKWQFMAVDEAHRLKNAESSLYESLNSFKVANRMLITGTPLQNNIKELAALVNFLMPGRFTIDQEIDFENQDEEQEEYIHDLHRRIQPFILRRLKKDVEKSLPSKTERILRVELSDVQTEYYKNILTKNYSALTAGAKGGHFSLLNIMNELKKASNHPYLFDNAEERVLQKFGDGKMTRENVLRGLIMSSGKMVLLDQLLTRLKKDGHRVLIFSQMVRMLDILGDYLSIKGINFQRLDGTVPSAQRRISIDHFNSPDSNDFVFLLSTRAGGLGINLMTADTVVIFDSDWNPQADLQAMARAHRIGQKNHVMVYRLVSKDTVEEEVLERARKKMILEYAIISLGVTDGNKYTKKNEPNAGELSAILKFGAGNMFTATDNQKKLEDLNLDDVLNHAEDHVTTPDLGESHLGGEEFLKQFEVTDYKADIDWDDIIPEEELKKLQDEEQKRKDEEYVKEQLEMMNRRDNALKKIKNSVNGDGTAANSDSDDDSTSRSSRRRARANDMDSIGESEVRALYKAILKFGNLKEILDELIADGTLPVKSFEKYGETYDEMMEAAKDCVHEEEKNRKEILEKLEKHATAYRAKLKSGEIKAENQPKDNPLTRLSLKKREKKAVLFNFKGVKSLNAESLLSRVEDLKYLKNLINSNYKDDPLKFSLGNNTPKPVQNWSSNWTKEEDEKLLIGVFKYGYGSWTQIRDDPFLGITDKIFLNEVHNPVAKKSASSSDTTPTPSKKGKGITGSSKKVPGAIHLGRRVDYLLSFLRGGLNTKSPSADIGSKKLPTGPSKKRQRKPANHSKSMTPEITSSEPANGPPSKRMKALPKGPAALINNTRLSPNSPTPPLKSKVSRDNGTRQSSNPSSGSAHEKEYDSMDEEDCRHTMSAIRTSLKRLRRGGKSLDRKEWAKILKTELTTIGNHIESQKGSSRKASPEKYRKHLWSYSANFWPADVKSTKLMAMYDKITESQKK

Chain of Protein translocase subunit SecA (Escherichia coli (strain K12)) (P10408 whole entry): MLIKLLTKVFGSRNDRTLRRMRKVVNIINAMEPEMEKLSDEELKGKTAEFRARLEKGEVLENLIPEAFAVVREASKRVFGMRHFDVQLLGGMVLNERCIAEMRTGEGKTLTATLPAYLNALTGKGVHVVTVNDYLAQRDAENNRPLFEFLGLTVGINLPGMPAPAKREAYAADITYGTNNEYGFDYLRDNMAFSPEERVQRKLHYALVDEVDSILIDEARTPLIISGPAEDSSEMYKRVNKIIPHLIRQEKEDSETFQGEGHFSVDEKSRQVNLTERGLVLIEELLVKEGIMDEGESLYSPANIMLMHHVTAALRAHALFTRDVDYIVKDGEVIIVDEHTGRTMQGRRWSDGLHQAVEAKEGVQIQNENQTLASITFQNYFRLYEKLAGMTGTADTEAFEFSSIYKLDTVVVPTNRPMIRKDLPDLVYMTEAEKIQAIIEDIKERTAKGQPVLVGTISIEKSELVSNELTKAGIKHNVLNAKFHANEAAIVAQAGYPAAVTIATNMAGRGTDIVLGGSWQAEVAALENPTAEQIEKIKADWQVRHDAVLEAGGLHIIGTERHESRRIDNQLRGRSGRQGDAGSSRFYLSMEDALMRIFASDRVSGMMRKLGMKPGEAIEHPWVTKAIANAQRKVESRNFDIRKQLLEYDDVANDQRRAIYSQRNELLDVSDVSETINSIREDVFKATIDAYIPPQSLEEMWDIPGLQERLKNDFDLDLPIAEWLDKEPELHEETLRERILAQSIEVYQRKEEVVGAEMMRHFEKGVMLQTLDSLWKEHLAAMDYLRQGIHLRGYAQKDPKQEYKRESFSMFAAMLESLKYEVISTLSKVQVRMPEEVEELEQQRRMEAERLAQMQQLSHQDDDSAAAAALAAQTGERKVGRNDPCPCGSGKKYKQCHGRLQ
Chain of Sialic acid-binding Ig-like lectin 9 (Homo sapiens) (Q9Y336 whole entry): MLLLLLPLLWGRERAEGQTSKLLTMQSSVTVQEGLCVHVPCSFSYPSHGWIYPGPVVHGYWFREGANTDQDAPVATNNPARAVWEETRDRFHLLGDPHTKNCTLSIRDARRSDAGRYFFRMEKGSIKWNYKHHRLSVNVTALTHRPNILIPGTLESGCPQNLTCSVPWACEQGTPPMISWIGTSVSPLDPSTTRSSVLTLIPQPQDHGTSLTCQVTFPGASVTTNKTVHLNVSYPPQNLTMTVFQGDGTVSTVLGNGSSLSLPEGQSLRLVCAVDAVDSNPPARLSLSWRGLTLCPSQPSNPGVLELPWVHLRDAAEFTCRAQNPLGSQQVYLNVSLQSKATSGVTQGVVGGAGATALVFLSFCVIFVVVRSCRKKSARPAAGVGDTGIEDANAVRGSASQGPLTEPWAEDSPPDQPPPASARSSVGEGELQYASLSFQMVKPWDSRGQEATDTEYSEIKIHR

Row | SMILES | Percent Effect [1] | Percent Effect [2] | Percent Effect [3] | Percent Effect [4] | Percent Effect [5] | Percent Effect [6] | Percent Effect [7] | Percent Effect [8] | Percent Effect [9] | Percent Effect [10] | Percent Effect [11]
1 | COc1ccccc1OCc1cc(C(=O)N2CCN[C@H](C)C2)n[nH]1 | -4.07% | 8.11% | -4.98% | 25.9% | 4.63% | 2.38% | 27.4% | 3.54% | 1.59% | 12.2% | -8.49%
2 | O=C1OCCN1CCOc1nc(-c2ccccc2Cl)no1 | -6.78% | 16.4% | -3.77% | 15.8% | 4.7% | 8.64% | 12.1% | 7.15% | 5.38% | 12.5% | -6.2%
3 | CSCc1cccc(S(=O)(=O)NCCCO)c1 | -4.83% | 5.2% | 5.07% | 1.97% | -0.0983% | -20.7% | 3.33% | -20.6% | 5.38% | 11.1% | -2.83%
4 | Cc1ncc2c(n1)CCCC2NC(=O)c1ccncc1 (configuration not stated) | -8.52% | 2.6% | -3.85% | 1.2% | -1.87% | -1.38% | 3.16% | 0.503% | 1.07% | -3.7% | -0.226%
5 | Cc1cnn(CCNCc2ccccc2C#N)c1 | -7.98% | 5.41% | -2.49% | 6.11% | -5.11% | -0.554% | 5.21% | 14.9% | -1.98% | -1.22% | 1.22%
6 | CCCc1noc(CCC(=O)N2CCCC2c2ccsc2)n1 (configuration not stated) | -3.59% | -55.7% | 0.791% | 6.07% | 1.6% | -2.28% | -0.409% | -2.86% | -2.46% | -1.27% | -4.16%
7 | COCC1CN(Cc2ccc(C)o2)Cc2ncn(CC3CC3)c21 (configuration not stated) | 0.368% | 5.2% | -2.46% | 5.95% | 6.79% | -6.9% | 3.99% | -10.6% | 1.07% | 1.24% | -7.38%
8 | CC(C)S(=O)(=O)NCC1CCCN(C(=O)c2ccc3c(c2)OCCO3)C1 (configuration not stated) | -6.68% | 5.48% | 3.11% | -9.4% | 0.196% | 0% | 7.81% | 5.65% | -1.07% | 5% | -3.79%
9 | COCc1nc(N(C)C)ncc1C(=O)Nc1ccn(C)n1 | -6.73% | 12% | -5.52% | 4.28% | 1.38% | -7.22% | 5.36% | 0.526% | 4.23% | 10.3% | -10.2%
10 | O=c1c2sccc2nc2n1CCN(Cc1cccs1)CC2 | -2.34% | 12.2% | 10.7% | 1.3% | -0.395% | -1.16% | 10.9% | 12.6% | 0% | 11.7% | -12%
11 | Cc1cn2c(n1)CCC(NC(=O)c1cnc(C)nc1C(C)C)C2 (configuration not stated) | -4.68% | 10.4% | -12.2% | 12.9% | 3.23% | 1.9% | 3.48% | 1.24% | 10.5% | 18.8% | -16.9%
12 | CCc1noc(C(C)N2CCN(Cc3ncc(C(C)(C)C)o3)CC2)n1 (configuration not stated) | 1.4% | 28.9% | -4.2% | -2.15% | -3.38% | 0.383% | 15% | 26% | 3.43% | 9.76% | -10.7%
13 | CCc1cnc(N2CC3(CCN(C(=O)c4ccoc4)C3)C2)nc1 | -7.71% | -10.4% | 3.45% | 3.13% | -2.46% | 5.52% | 9.65% | 8.56% | -2.15% | -1.24% | -0.64%
14 | Cc1ccc(-c2cc(N)c(=O)n(CC(=O)NCC3CC3)n2)s1 | -3.74% | 6.76% | 19.9% | 2.48% | -0.395% | -5.8% | 9.2% | 11.4% | 1.07% | 9.09% | -14.1%
15 | CN(c1cccnn1)C1CCN(C(=O)c2ccc3c(c2)COC3)CC1 | -7.72% | -44.2% | 15.1% | 5.38% | 0.187% | 2.85% | 5.41% | 9.98% | 6.8% | 12.2% | -5.25%
16 | CC(C)NC(=O)c1ccc2c(c1)nc1n2CCN(c2ccccc2)C1 | -1.74% | -17.3% | 16.6% | 5.54% | -1.97% | -9.68% | 15.3% | -10.5% | 26.5% | 33.3% | -10.5%
17 | CN(CCc1ccccn1)S(=O)(=O)N1CCCC1c1ccco1 (configuration not stated) | 0.19% | 16.2% | 2.74% | -10.8% | -9.94% | 4.25% | 13.1% | 17.6% | 6.93% | 11% | -5.75%
18 | Cc1nccn1CCC1CCCCN1C(=O)c1ccc2[nH]nnc2c1 (configuration not stated) | -2.88% | 10.7% | -0.957% | 10% | 2.63% | 16.7% | 9.59% | 7.47% | 3.83% | 6.17% | -6.44%
19 | Cn1c(CN2CCOC(c3nc(C(C)(C)C)n[nH]3)C2)nnc1C1CC1 (configuration not stated) | -7.68% | -26% | -4.74% | -20.2% | 7.35% | -8.63% | 4.93% | -6.09% | 3.81% | 18.8% | -22.6%
20 | COc1cccc2c1OCC(CNC(=O)CCCN1CCOCC1)C2 (configuration not stated) | -1.74% | 5.41% | -7.92% | 19.8% | 2.05% | -0.248% | 13.1% | 11.9% | 8.6% | 18.5% | -5.59%
21 | CC(=O)Nc1ccc(-n2ccc3nc(N4CCCC4)ncc3c2=O)cc1 | -3.46% | -9.33% | 1.45% | 1.82% | -2.36% | 0.88% | 3.14% | -5.51% | 1.06% | -7.69% | 3.54%
22 | CN(C)c1cc(CNC(=O)c2ccc(F)cc2F)ccn1 | -4.79% | 28.6% | -1.46% | 10.4% | 5.62% | -1.78% | 8.11% | 8.43% | 5.83% | 24.4% | -9.26%
